The supplement of paper PMC6555819

These sequences were tested on VDR homodimer (NR concentration 270 nM) (assay: PBM binding z-score (relative to random genomic background probes); higher = stronger binding; sequences stand for … in GC…GCGATTGACAGCGTAGAATGAAGG).
Procedure, shortened: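 On custom Agilent 4×180K arrays, double-stranded probes with 34-nt variable regions carried direct-repeat seeds, single-nucleotide variants, half-site ablations or random human genomic background. Ligand-free nuclear receptor dimers were applied for 1 h, and binding was read with antibodies against each partner (one per run). Binding z-scores come from regression-normalized fluorescence, with the random background probes as reference.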

| Sequence | PBM binding z-score |
| --- | --- |
| AGAACGAGGGCAAAGAGTTGATAGCACGGGTGGC | 3.05 |
| CAAACTAGGTCACGAAAGGTCTAAGTCGAATGAC | 0.873 |
| GATACAGGGTCAGCTAGCGGCCAGAGTATGGAAA | 0.352 |
| TCTTCTAGATCAACAGGAGGTTAAGAAAGATCGA | -0.175 |
| TCTCGGAGGACACGAAAGGTCACAGCTCGACATC | 2.48 |
| ACTATTAGTTGACTTACGGCAACCGATACGACGC | -0.179 |
| TCTATTTGGTCACGGAGGTCACACACGACGGGTA | 3.22 |
| TCTCGGAGGACACGACAGGTCAGAGCTCGACATC | 0.677 |
| TGAAAGAGGTTAAAGATCAGGGAACGTGGCGTCG | 0.28 |
| CAAACTAGGTTAAGGTCAAAGTCGGTTTGTGCCA | 4.48 |
| AATACAGGGTCATCGTAGGCGAGAGTACGCACAG | 3.54 |
| CTCGAAAGGTCGGGCTCAGGTGAGTATACCAAAC | 0.356 |
| ATCGAAAGGTCGACGAGGCGAGTATACACCGTTT | 0.605 |
| CCGACTGGGGCATAAGGTTTCCATAAGCCAGCCC | -0.137 |
| CCTAGCAGGCCAGGGTTACTCAAGCATTTCGCTT | -0.788 |
| TTACCCAGGTGAAAGGTCGTTGATGCACGCCTTG | 1.66 |
| CGTACTAGGTCAAGGACAGTGAATCTCCGCACGC | 0.444 |
| ACTAGCAGGCCAAGTGTGGGTCACTCAAACAAAG | -0.135 |
| CCAGACAGGTGAAAGATAACTCAGTCTGGTACGC | 0.339 |
| CCTGTTAGGTCAATGGTCAGCTAAAGCAGCTCGC | 0.926 |
| AGTCAAAGTTCAGGACGTGGTAACGTAAAGCACG | 1.49 |
| CGTCCAAGGTCAGAGAGGTCAGAGAATGCCGAGT | 5.54 |
